SMN2 splice enh – qHTS Assay for Enhancers of SMN2 Splice Variant Expression; HEK293 SMN2-luciferase splicing reporter, luminescence, 30-36 h; Potency, µM (titrated, usually from 46.1 µM), usual class: activators; hit rate 2.8% among 210,000; note: nearly all actives have a fitted effect of over 55% in size
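HEK293 cells carry an SMN2 […]–luciferase reporter in which exon 7 inclusion puts luciferase in frame. Cells were plated 10-12 h before compound addition, then incubated 30-36 h at 37C. ONE-Glo luminescence was read; sodium butyrate at 4.5 mM final served as control.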
FLuc counter – qHTS profiling assay for firefly luciferase inhibitor/activator using purifed enzyme and Km concentrations of substrates (counterscreen for miR-21 project); AID 588342, 2011; Luciferin 4-monooxygenase (Photinus pyralis), P08659; Potency, µM (highest dose often 57.5 µM), usual class: inhibitors; hit rate 6.9% among 360,000; purified FLuc, Km substrates, luminescence inhibition; note: nearly all actives have a fitted effect of over 55% in size
Target sequence (P08659 whole entry, looked up): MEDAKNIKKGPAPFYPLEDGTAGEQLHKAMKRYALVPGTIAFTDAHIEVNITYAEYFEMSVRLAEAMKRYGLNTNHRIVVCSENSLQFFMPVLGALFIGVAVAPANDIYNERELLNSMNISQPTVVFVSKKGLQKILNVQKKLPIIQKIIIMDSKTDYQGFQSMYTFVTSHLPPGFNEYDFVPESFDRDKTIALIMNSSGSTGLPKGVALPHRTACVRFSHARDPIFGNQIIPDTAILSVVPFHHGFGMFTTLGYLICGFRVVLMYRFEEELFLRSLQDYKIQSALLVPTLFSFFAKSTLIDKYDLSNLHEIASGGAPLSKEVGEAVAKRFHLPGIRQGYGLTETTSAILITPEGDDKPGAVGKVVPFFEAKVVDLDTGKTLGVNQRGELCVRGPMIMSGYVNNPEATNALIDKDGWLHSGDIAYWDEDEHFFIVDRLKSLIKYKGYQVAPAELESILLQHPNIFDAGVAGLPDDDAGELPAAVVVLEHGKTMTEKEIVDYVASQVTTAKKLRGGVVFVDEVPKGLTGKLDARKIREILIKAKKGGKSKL
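Biochemical qHTS of compounds, final roughly 60 µM downward over six points, against 10 nM purified firefly luciferase using Km concentrations of substrates (10 uM D-luciferin, 10 uM ATP) in Tris acetate pH 7.5 buffer; luminescence output.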
Rab9 promoter act – qHTS Assay for Rab9 Promoter Activators | Huh7 Rab9 promoter-luciferase reporter, luminescence, 24 h | Potency, µM (titrated, usually from 9.22 µM), hits mostly activators | hit rate 2.8% among 320,000 | AID 485297, 2010; note: nearly all actives have a fitted effect of over 60% in size
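Luminescence from Amplite-detected luciferase (10 minutes, ambient) reports Rab9 promoter activation. Before that, stable Rab9-luciferase Huh7 cells (1500/well, reduced-serum OP-MEM I plus 10% FBS) were exposed to compound for 24 hours at 37C.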
NPC1 prom act – qHTS Assay for NPC1 Promoter Activators. Potency, µM (highest dose often 9.22 µM), actives largely listed as activators. AID 485313, 2010. Huh7 NPC1 promoter luciferase reporter, 24 h. hit rate 2.4% among 320,000; note: nearly all actives have a fitted effect of over 60% in size
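Huh7 cells stably carrying NPC1 promoter–luciferase, plated in Opti-MEM with 10% FBS for 2 h, were exposed to compound in DMSO for 24 h at 37 °C; luciferase reagent was added for 10 min and luminescence read.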
ELG1 genotoxic – qHTS screen for small molecules that induce genotoxicity in human embryonic kidney (HEK293T) cells expressing luciferase-tagged ELG1. AID 504466, 2011. hit rate 1.3% among 330,000. Potency, µM (titrated, usually from 46 µM), usual class: activators. HEK293T ELG1-luciferase reporter, luminescence, 16 h; note: nearly all actives have a fitted effect of over 60% in size
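Screening used a luciferase reporter fused to human ELG1 in HEK293T cells. Luminescence was read on a CCD plate imager after 16 hr exposure and 30 min ONE-Glo incubation.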
Numbers stand for hits; ! = a repeat was not active. Rows were chosen to be rich in hits. Some 7.5% of all compounds tested hit in one or more screens of this group. Calls come from the whole dose curve; as a rule, active = well fitted curve in the direction sought with a large enough effect; inconclusive = small, poorly fitted or top-dose-only effect, or another doubt; inactive = no such curve, though single readings can be large; an effect the other way counts as inactive or inconclusive.

Results for COc1ccccc1NS(=O)(=O)c1cccc(NC(=O)C2CC(=O)N(Cc3ccccc3)C2)c1 (configuration not stated) ?
SMN2 splice enh: inactive; FLuc counter: inactive; Rab9 promoter act: inactive; NPC1 prom act: inactive; ELG1 genotoxic: inactive

How did CN(C)S(=O)(=O)c1ccc(Cl)c(C(=O)NNC(=O)Cc2nc3ccccc3n2C)c1 do in these assays?
Rab9 promoter act: inactive; NPC1 prom act: inactive; ELG1 genotoxic: inactive

How did O=[N+]([O-])c1nn(-c2ccc3c(c2)OCCO3)n(O)c1=NC1CCCC1 do in these assays?
SMN2 splice enh: inactive; FLuc counter: inactive; Rab9 promoter act: inconclusive; NPC1 prom act: inactive; ELG1 genotoxic: inconclusive

Results for Cc1ccc(C)c(N2CCN(c3ccc(NC(=O)c4cccs4)cc3C(=O)O)CC2)c1 ?
FLuc counter: inactive

Results for Cc1ccc(NC(=O)n2ncc3c(C)cccc32)c(C)c1 ?
FLuc counter: 2.39µM!; Rab9 promoter act: 0.316µM; NPC1 prom act: 0.398µM; ELG1 genotoxic: inconclusive

What do the screens show for `CCOC(=O)c1sc(-c2ccc(OC)cc2)cc1NC(C)=O`?
SMN2 splice enh: 16µM; FLuc counter: inactive; Rab9 promoter act: inactive; NPC1 prom act: inactive; ELG1 genotoxic: inactive

What do the screens show for `CC(=O)c1cccc(NC(=O)c2ccc3nc(Cc4ccccc4)oc3c2)c1`?
FLuc counter: inactive

How did COc1cccc(N2CCN(C(=O)CN3C(=O)NC4(CCCC4)C3=O)CC2)c1 do in these assays?
FLuc counter: inactive; Rab9 promoter act: inactive; NPC1 prom act: inactive; ELG1 genotoxic: inactive

What do the screens show for `COc1ccc2c(c1OC)C(=O)N1c3ccccc3C(=O)N(c3ccccc3F)C21` (configuration not stated)?
SMN2 splice enh: inactive; FLuc counter: inactive; Rab9 promoter act: inactive; NPC1 prom act: inactive; ELG1 genotoxic: inactive

Results for CC(=O)Nc1ccc(/C=C/c2ccc3c([N+](=O)[O-])cccc3n2)cc1 ?
SMN2 splice enh: inconclusive; FLuc counter: inconclusive; Rab9 promoter act: 1.1µM; NPC1 prom act: inconclusive; ELG1 genotoxic: inconclusive

How did Cc1c(Cl)cccc1NC(=S)NCC1COc2ccccc2O1 (configuration not stated) do in these assays?
SMN2 splice enh: inactive; FLuc counter: inactive; Rab9 promoter act: inactive; NPC1 prom act: inactive; ELG1 genotoxic: inactive

What do the screens show for `Cc1[nH]n(-c2ccc(Cl)cc2)c(=O)c1/C=N/c1nnc(-c2ccccc2)s1`?
SMN2 splice enh: inactive; FLuc counter: 19µM; Rab9 promoter act: inactive; NPC1 prom act: inactive; ELG1 genotoxic: inactive

Results for Cc1cc(C)n(-c2nc(-c3ccc(Cl)cc3)cs2)n1 ?
SMN2 splice enh: inactive; FLuc counter: 5.4µM; Rab9 promoter act: 3.5µM; NPC1 prom act: inconclusive; ELG1 genotoxic: inconclusive

Results for Cc1ccsc1C(=O)Nc1nccs1 ?
FLuc counter: inconclusive; Rab9 promoter act: inconclusive; NPC1 prom act: inconclusive; ELG1 genotoxic: inactive

Results for O=C(CNC(=O)c1ccccc1Cl)OCC(=O)N1CCc2ccccc21 ?
SMN2 splice enh: inactive; FLuc counter: 13µM; Rab9 promoter act: inactive; NPC1 prom act: inactive; ELG1 genotoxic: inconclusive

How did N#C/C(=C\c1ccc(N2CCOCC2)c([N+](=O)[O-])c1)c1nc2ccccc2[nH]1 do in these assays?
SMN2 splice enh: inactive; FLuc counter: 15µM; Rab9 promoter act: inactive; NPC1 prom act: inactive; ELG1 genotoxic: inactive

What do the screens show for `CCCCOC(=O)c1nnc(-c2ccc(Cl)cc2)o1`?
FLuc counter: inconclusive; Rab9 promoter act: inactive; NPC1 prom act: inactive; ELG1 genotoxic: inactive

Results for O=C(c1ccccc1F)N1CCCc2ccccc21 ?
FLuc counter: inactive; Rab9 promoter act: inactive; NPC1 prom act: inactive; ELG1 genotoxic: inactive

What do the screens show for `CC1CC1C(=O)Nc1nc(-c2ccccc2)cs1` (configuration not stated)?
SMN2 splice enh: inactive; FLuc counter: 23.9µM; Rab9 promoter act: inconclusive; NPC1 prom act: inactive; ELG1 genotoxic: inconclusive

Results for COc1ccc(C(=O)NCCc2c[nH]c3ccccc23)cc1S(=O)(=O)N1CCCCC1C (configuration not stated) ?
FLuc counter: inactive; Rab9 promoter act: inactive; NPC1 prom act: inactive; ELG1 genotoxic: inactive

How did COc1ccc(-c2nc(SCC(=O)c3ccc(Br)cc3)n[nH]2)cc1 do in these assays?
SMN2 splice enh: inactive; FLuc counter: inactive

How did O=C(/C=C\c1ccccc1)Nc1nccs1 do in these assays?
SMN2 splice enh: 4µM; FLuc counter: 1.9µM; Rab9 promoter act: 0.89µM; NPC1 prom act: 1.6µM; ELG1 genotoxic: inconclusive

Source: PubChem BioAssay
